Screens as filed in PubChem BioAssay.
ATXN2 expr inh: inhibitors of ATXN2 expression. HEK-293 ATXN2-luciferase reporter, luminescence, 24 h. Potency, µM (series often up to 57 µM), without a hit: top-dose activity change, negative = inhibition, usual class: inhibitors. actives 0.72% (n = 360,000); note: % is set by controls: 0 for no effect and ±100 for the full control effect; nearly all actives have a fitted effect of over 55% in size
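qHTS (up to 57 uM final) was run with 24 h compound exposure of reporter cells at 37 °C. Each well was multiplexed: SteadyGlo luminescence measured ATXN2-luciferase expression after a fluorogenic Gly-Phe-AFC viability readout (25 uM final).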
HepG2 tox: kills HepG2 cells in TGF-b inhibitor counter-screen; AID 588856; actives 0.76% (n = 410,000); HepG2 CAGA-GFP viability, ATP luminescence, 18 h; Potency, µM (highest dose often 46.1 µM), inactives show at the highest dose activity change, negative = cytotoxicity, usual class: cytotoxic
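CellTiter-Glo luminescence gave cytotoxicity after 18 hours at 37 degrees C. The cells were HepG2 CAGA-GFP in 1% FBS DMEM, stimulated with 500 pg/mL TGF-beta after compound addition. %Activity was normalised to no-cell wells (complete cell-killing) and DMSO (no toxicity), and curves were fitted and classified.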
ATXN viability: viability counter-screen for ATXN expression inhibitors; actives 0.49% (n = 400,000); Potency, µM (highest dose often 56.7 µM), actives largely listed as cytotoxic; S2 cells (HEK-293 line with an ATXN2-luciferase reporter) viability, CellTiter-Fluor protease fluorescence, 24 h; note: nearly all actives have a fitted effect of over 40% in size
RORgamma inh: ROR gamma (mouse) transcription inhibition; Potency, µM (doses to about 53.6 µM), for the others: at the top dose activity change, negative = inhibition, most hits filed as inhibitors; AID 2551; Drosophila S2 Gal4-RORgamma UAS-luciferase reporter, 20 h; P51450; actives 5.4% (n = 310,000); note: % is set by controls: 0 for no effect and ±100 for the full control effect; nearly all actives have a fitted effect of over 60% in size
Target sequence (P51450 whole entry, looked up, the tested form may be a part): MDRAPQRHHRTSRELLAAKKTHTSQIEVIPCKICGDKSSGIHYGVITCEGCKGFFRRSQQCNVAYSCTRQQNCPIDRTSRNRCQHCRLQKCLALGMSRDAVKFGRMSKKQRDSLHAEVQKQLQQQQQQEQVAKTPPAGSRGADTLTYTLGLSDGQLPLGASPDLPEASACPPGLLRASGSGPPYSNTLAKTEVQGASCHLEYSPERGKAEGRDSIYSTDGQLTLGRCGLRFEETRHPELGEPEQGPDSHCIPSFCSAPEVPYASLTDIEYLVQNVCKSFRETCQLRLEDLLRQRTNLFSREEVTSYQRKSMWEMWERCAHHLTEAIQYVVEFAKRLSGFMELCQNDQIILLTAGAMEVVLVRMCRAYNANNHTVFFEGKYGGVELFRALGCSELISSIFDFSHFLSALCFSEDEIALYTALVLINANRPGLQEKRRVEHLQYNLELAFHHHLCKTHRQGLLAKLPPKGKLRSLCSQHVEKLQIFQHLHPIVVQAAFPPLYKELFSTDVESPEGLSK
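In this cell-based reporter format, copper sulfate (700 uM final) drives Gal4–ROR gamma fusion expression from a metallothionein promoter in Drosophila Schneider cells; compounds preincubated 1 hr, reporter read after 20 hr at ambient temperature.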
TGFb SMAD3 inh: inhibitors of TGF-b signaling | Potency, µM (series often up to 46.1 µM), for the others: top-dose activity, negative = inhibition, most hits filed as inhibitors | HepG2 CAGA-GFP TGF-b/SMAD3 reporter, GFP fluorescence, 18 h; TGF-beta stimulated, 500 pg/mL final | actives 1.2% (n = 410,000) | AID 588855; note: % is set by controls: 0 for no effect and ±100 for the full control effect; nearly all actives have a fitted effect of over 65% in size
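HEPG2 CAGA-GFP reporter cells (1000/well, DMEM with 1% FBS) received compounds, then recombinant TGF-beta at 500 pg/mL final for 18 hours at 37 degrees C. Per-cell GFP summed per well was normalised to unstimulated and stimulated DMSO controls before curve fitting.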
VP16 counter: inhibits Gal4-VP16 luciferase reporter, ROR gamma counter-screen; actives 3.5% (n = 310,000); Potency, µM (highest dose often 53.6 µM), inactives show at the top dose activity, negative = inhibition, most hits filed as inhibitors; Drosophila S2 Gal4-VP16 UAS-luciferase, luminescence, 20 h;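 note: Gal4-VP16 expression switched on by copper sulfate through the metallothionein promoter; % is set by controls: 0 for no effect and ±100 for the full control effect; nearly all actives have a fitted effect of over 50% in size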
* hit, by the source's call; i = inactive; ? = inconclusive; nt = no result shown; [ ] = another dose, or the depositor's remark. Sampled rows, rich in hits. Any-hit rate of the full collection: about 6.3%. Calls come from the whole dose curve; as a rule, active = well fitted curve in the direction sought with a large enough effect; inconclusive = small, poorly fitted or top-dose-only effect, or another doubt; inactive = no such curve, though single readings can be large; an effect the other way counts as inactive or inconclusive. Potency is the fitted concentration of half-maximal effect.

SMILES | ATXN2 expr inh | HepG2 tox | ATXN viability | RORgamma inh | TGFb SMAD3 inh | VP16 counter
Cn1c(-c2ccco2)n[nH]c1=S | -26% | -13% | i | ? | 0% | -3%
CC(C)OCCCN1C(=O)c2[nH]nc(-c3ccccc3O)c2C1c1ccccc1F (stereo not drawn) | nt | -47% | nt | nt | 10µM* | nt
NC(=O)C1CCCN(Cc2ccc3c(c2)CN(Cc2cn[nH]c2-c2ccc(F)cc2)CCO3)C1 (stereo not drawn) | nt | nt | i | nt | nt | nt
Cn1c(SCC2CCCO2)nnc1C1CCN(Cc2ccc(-c3cccc(Cl)c3)o2)CC1 (stereo not drawn) | nt | nt | i | nt | nt | nt
CCCC[C@@H]1CN2[C@H](c3ccc(Br)cc3)[C@H](C)CC[C@H]2C(=O)O1 | nt | nt | nt | 1%[10 µM] | nt | -6%[10 µM]
O=[N+]([O-])c1ccc(COc2ccc(-c3[nH]ncc3-c3ccc(Cl)cc3)c(O)c2)cc1 | ? | -87% | ? | 43% | ? | -10%
CCOc1ccccc1NC(=O)c1ccc2c(c1)CCCN2S(C)(=O)=O | 3% | -2% | i | nt | 40% | nt
Clc1ccc(Cn2cc3c(n2)-c2cc4ccccc4n2C3)cc1 | nt | -34% | nt | nt | -8% | nt
CSc1nc(Sc2ccc(Cl)cc2)c2ccccc2n1 | 5% | 5% | i | 16µM* | 3% | -11%
Cc1cc(Nc2nnnn2-c2ccccc2)n(-c2ccc(Cl)cc2)n1 | -10% | 2.8µM* | i | ? | 13µM* | ?
Cc1ccc(C2(c3noc(CN4C[C@@H](C)O[C@@H](C)C4)n3)CCCC2)cc1 | 6% | 2% | i | 11% | -5% | -14%
O=C(COc1ccccc1Cl)Nc1ccc(N2CCCC2)cc1 | 0% | -19% | i | 0% | 6% | 1%
Cn1nc(-c2ccc(N3CCOCC3)c(NS(=O)(=O)c3ccc(Cl)cc3)c2)c2ccccc2c1=O | -10% | -2% | ? | 10µM* | -9% | -8%
Cc1nc(C(=O)NNC(=O)c2ccccc2Cl)c(C(F)(F)F)o1 | -38% | -39% | i | ? | 0% | -15%
Nc1nc2c(ncn2[C@H]2C[C@H](O)[C@@H](CO)O2)c(=O)[nH]1 | -2% | 8% | i | nt | -4% | nt
CCCCN(CCO)CCCC | 3% | -12% | i | -3% | -13% | -4%
Cc1ccc2nc(Cl)c3cc(C(=O)NCCCN(C)Cc4ccccc4)sc3c2c1 | nt | 13µM* | nt | nt | ? | nt
Cc1cccc(C(=O)Nc2ccc(C(=O)/C=C/c3cccnc3)cc2)c1 | ? | -60% | ? | 28%[10 µM] | 1.4µM* | ?
CC(=O)c1ccccc1NS(=O)(=O)c1cccc2nonc12 | -6% | 1% | i | -30% | -16% | 0%
COc1ccccc1/C=C/c1nc2ccccc2o1 | nt | -21% | nt | nt | -8% | nt
O=C(Nc1nc2ccccc2[nH]1)c1ccc(Cl)c([N+](=O)[O-])c1 | 22%[11.3 µM] | -4% | i | 2.8µM* | 12% | ?
O=C(NCC1CCN(Cc2ccccc2Cl)CC1)c1cc2ccc3cccnc3c2[nH]1 | nt | 16µM* | nt | nt | 16µM* | nt
COC(=O)[C@@]1(Cc2ccc(F)cc2)[C@@H]2C(=CC(=O)[C@H]2CC(=O)C(=O)N2CCCC2)CN1C(=O)c1ccccc1 | nt | nt | nt | 14µM* | nt | ?
COc1ccccc1-c1cc(NC(C)=O)c2ncc(-c3cccc(C(C)=O)c3)n2c1 | ? | -23% | ? | nt | -20% | nt
C[C@H](NC(=O)c1nc[nH]c1C(=O)N[C@@H](Cc1ccccc1)C(=O)OC(C)(C)C)c1ccccc1 | ? | -66% | ? | 7.1µM* | ? | 11µM*
SMILES | ATXN2 expr inh | HepG2 tox | ATXN viability | RORgamma inh | TGFb SMAD3 inh | VP16 counter
CCOCCCN1C(=O)c2[nH]nc(-c3ccccc3O)c2C1c1ccc(CC)cc1 (stereo not drawn) | 0% | 18µM* | ? | nt | ? | nt
C=CC[C@H](CC(=O)N(CCO)Cc1ccccc1)C(=O)NC[C@H](OC(=O)[C@@H](CC=C)Cc1ccc(F)cc1)c1ccccc1 | ? | -40% | 25µM* | nt | ? | nt
COc1ccccc1NC(=S)N/N=C/c1cccc(C)c1 | 20% | -31% | ? | 0.89µM* | ? | 1.3µM*
Cc1[nH]c2ccccc2c1C(=O)CNc1ccc(Br)cc1 | nt | -31% | nt | nt | ? | nt
N=c1n(CCO)c2ccccc2n1CCOc1ccc(Cl)cc1Cl | 20µM* | 11µM* | nt | 15% | ? | 1%
Cc1cccc(OCCCn2c(=O)sc3ccccc32)c1 | 33% | -1% | i | 8.9µM* | -1% | -24%
Cc1cc(C)cc(-n2c(C)cc(/C=N/NC(=O)c3ccncc3)c2C)c1 | 1% | -17% | i | 7.1µM* | 3% | -8%[10 µM]
O=C(O)COn1c(-c2ccc(Cl)cc2)nc2ccc(Cl)cc21 | 27%[11.3 µM] | -34% | i | 1% | -3% | 0%
CNC(=S)N/N=C/c1ccc(-c2ccc(C(=O)O)cc2)o1 | -1% | -73% | i | 4µM* | -7% | -26%
Cc1ccc(-n2ncc(C(=O)NCCN3CCc4ccccc4C3)c2C2CCN(C(=O)OC(C)(C)C)CC2)cc1 | nt | -100% | nt | nt | ? | nt
O=C(/C=C/c1ccco1)NC(=S)Nc1nc(-c2ccc(Cl)cc2)cs1 | -20% | 4% | i | 14µM* | 0% | ?
CC(C)NC(=S)N/N=C/c1cccs1 | 1% | -15% | i | 0.79µM* | ? | 1.1µM*
O=C(N/N=C/c1cccc([N+](=O)[O-])c1O)C(O)(c1ccccc1)c1ccccc1 | nt | -25% | i | 0.71µM* | -7% | 1.3µM*
Cc1ccc(NC(=O)Cn2cc(S(=O)(=O)N3CCCC3)c(S(=O)(=O)N3CCCC3)c2)cc1C | -4% | -2% | i | nt | -23% | nt
COc1ccccc1C(=O)NNC(=S)NC(=O)c1sc2ccccc2c1Cl | -6% | -29% | i | 13µM* | -6% | 13µM*
COc1cccc(N=c2oc3ccc(OC)cc3cc2-c2nc3ccccc3[nH]2)c1 | ? | -24% | ? | 14µM* | 145% | -26%
CC(C)CC1C(=O)N(Cc2cn(CCC3OCCO3)nn2)CCS(=O)(=O)N1Cc1ccc(-c2ccncc2)cc1 (stereo not drawn) | -10% | -31% | i | nt | -2% | nt
COc1ccc(NC(=O)CN(C)S(=O)(=O)c2ccc3[nH]c4c(c3c2)CCCC4)cc1Cl | ? | -21% | ? | nt | ? | nt
COc1ccccc1-n1cc(-c2ccc(Br)cc2)[nH]c1=S | -15% | -38% | i | 4.5µM* | 21% | 10µM*
CCOC(=O)C(Cc1c[nH]c2cc([N+](=O)[O-])ccc12)(NC(C)=O)C(=O)OCC | -11% | 3% | i | nt | 5% | nt
COc1ccccc1NC(=O)Nc1nc(C(N)C2CCCCC2)cs1 (stereo not drawn) | ? | 11µM* | ? | nt | ? | nt
CCC(COC)Oc1cc(NCc2ccccc2)c2ncn(C(C)C)c2c1 (stereo not drawn) | -3% | -113% | 22µM* | nt | ? | nt
